In article PMC7862700, “An all-to-all approach to the identification of sequence-specific readers for epigenetic DNA modifications on cytosine” one finds binding signal data, which are given here for 1 sequence.

Assay in all cases: DAPPL (digital affinity profiling via proximity ligation, sequencing); 10 mM Tris-HCl pH 7.5, 50 mM NaCl, 1 mM DTT, 4% glycerol, room temperature, 30 min; GST-TFs on glutathione beads, 16-mer random dsDNA library, 0.1% formaldehyde crosslink after washing; high values mean tight binding
One test concerns the target T1, FEV (Homo sapiens, UniProt Q99581 1-238).
T1 sequence: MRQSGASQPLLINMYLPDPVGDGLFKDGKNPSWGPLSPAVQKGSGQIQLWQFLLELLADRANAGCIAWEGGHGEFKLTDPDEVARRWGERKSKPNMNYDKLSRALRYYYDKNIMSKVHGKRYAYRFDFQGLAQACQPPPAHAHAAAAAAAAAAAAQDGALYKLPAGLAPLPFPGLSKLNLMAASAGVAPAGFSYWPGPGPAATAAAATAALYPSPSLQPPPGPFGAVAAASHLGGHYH
Particulars: protein: recombinant; tags: N-terminal GST; dsDNA, one strand shown. In short, it runs like this: (§1)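 Human transcription factors fused to GST were expressed in yeast, captured on glutathione beads, given DNA barcodes and pooled with a GST-only negative control. Pools were incubated with 200 nmole of a 16-mer random double-stranded DNA library in Tris/NaCl/DTT/glycerol buffer at room temperature for 30 min. They were then washed, crosslinked with 0.1% formaldehyde, proximity-ligated (BsaI/T4 ligase, 1 h, 37 °C), PCR-amplified and sequenced on an Illumina NextSeq500. Binding signal is each 6-mer's read frequency for a factor divided by its frequency for the GST control.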

The target in another test is ETV5 (Homo sapiens, UniProt P41161 1-510). The following applies: protein: recombinant; tags: N-terminal GST; dsDNA, one strand shown. In short, it runs like this:
as §1

In another test the target is HSF1 (Homo sapiens, UniProt Q00613 1-529). Particulars: protein: recombinant; tags: N-terminal GST; chain copies: 3; dsDNA, one strand shown. In short, it runs like this:
as §1

A further test deals with T2, SPIC (Homo sapiens, UniProt Q8N5J4 1-248).
T2 sequence: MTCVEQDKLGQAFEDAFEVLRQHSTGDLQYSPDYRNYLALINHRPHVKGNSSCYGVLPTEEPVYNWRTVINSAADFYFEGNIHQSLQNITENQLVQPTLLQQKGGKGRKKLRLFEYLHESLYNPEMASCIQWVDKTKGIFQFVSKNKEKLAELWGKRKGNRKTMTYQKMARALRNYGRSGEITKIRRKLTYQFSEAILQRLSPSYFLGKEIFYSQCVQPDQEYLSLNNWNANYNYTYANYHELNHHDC
The following applies: protein: recombinant; tags: N-terminal GST; dsDNA, one strand shown. In short, it runs like this:
as §1

In another test the target is ELF4 (Homo sapiens, UniProt Q99607 1-663). The following applies: protein: recombinant; tags: N-terminal GST; dsDNA, one strand shown. In a few lines:
as §1

In a further test the target is T3, ELK4 (Homo sapiens, UniProt P28324-2 1-405).
T3 sequence: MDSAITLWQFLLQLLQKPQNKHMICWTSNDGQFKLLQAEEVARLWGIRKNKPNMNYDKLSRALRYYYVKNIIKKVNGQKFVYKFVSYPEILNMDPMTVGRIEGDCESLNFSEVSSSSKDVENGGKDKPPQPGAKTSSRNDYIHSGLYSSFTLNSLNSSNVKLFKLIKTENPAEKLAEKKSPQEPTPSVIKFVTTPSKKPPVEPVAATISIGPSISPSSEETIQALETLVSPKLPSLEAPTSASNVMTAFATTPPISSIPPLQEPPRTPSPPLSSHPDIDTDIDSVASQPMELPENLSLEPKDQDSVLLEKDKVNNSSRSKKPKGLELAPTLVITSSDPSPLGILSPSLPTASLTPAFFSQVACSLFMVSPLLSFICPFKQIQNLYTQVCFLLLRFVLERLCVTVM
Particulars: protein: recombinant; tags: N-terminal GST; dsDNA, one strand shown. In short, it runs like this: as §1

A further test has as its target T4, ETV2 (Homo sapiens, UniProt O00321 1-342).
T4 sequence: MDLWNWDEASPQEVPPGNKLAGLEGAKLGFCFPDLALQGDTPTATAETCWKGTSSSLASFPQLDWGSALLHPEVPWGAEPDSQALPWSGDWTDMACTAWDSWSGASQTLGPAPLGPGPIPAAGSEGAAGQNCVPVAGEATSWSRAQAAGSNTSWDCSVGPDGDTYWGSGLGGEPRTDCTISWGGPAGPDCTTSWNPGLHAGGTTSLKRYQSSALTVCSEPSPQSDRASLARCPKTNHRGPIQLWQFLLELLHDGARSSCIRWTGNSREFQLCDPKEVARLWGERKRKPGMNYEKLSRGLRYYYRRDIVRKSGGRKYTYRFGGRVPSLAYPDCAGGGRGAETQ
The following applies: protein: recombinant; tags: N-terminal GST; dsDNA, one strand shown. In a few lines: as §1

In another test the target is T5, ELF3 (Homo sapiens, UniProt P78545 1-371).
T5 sequence: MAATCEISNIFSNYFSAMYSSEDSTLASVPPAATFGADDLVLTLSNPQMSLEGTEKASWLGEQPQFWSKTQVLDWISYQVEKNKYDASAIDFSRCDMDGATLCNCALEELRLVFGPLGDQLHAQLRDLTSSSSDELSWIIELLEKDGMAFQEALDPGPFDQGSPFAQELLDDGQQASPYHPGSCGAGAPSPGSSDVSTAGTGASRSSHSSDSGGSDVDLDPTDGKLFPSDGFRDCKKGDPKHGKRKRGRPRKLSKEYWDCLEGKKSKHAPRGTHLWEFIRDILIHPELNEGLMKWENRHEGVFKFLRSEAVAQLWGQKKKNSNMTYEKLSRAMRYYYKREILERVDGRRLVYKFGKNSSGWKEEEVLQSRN
Particulars: protein: recombinant; tags: N-terminal GST; dsDNA, one strand shown. In a few lines:
as §1

For another test, the target named is CRX (Homo sapiens, UniProt O43186 1-299). The following applies: protein: recombinant; tags: N-terminal GST; dsDNA, one strand shown. In a few lines:
as §1

The target of another test is ETV1 (Homo sapiens, UniProt P50549 1-477). The following applies: protein: recombinant; tags: N-terminal GST; dsDNA, one strand shown. In short, it runs like this: as §1
The target of a further test is T6, ERF (Homo sapiens, UniProt P50548 1-548).
T6 sequence: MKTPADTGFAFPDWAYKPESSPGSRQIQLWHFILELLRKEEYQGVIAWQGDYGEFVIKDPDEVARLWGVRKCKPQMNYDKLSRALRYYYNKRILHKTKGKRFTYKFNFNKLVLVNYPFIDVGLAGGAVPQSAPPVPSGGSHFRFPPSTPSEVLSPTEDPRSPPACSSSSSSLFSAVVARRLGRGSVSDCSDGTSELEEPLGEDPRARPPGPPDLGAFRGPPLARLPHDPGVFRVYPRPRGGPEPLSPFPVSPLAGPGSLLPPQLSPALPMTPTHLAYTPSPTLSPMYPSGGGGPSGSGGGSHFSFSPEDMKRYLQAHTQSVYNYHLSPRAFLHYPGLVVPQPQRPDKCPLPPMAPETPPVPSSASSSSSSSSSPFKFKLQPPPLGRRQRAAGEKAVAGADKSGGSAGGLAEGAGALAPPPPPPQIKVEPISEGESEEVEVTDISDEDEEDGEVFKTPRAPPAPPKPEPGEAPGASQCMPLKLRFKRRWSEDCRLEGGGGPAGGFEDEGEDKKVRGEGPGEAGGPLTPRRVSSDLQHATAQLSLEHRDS
Particulars: protein: recombinant; tags: N-terminal GST; dsDNA, one strand shown. In short, it runs like this:
as §1

Another test has as its target T7, ETV3L (Homo sapiens, UniProt Q6ZN32 1-361).
T7 sequence: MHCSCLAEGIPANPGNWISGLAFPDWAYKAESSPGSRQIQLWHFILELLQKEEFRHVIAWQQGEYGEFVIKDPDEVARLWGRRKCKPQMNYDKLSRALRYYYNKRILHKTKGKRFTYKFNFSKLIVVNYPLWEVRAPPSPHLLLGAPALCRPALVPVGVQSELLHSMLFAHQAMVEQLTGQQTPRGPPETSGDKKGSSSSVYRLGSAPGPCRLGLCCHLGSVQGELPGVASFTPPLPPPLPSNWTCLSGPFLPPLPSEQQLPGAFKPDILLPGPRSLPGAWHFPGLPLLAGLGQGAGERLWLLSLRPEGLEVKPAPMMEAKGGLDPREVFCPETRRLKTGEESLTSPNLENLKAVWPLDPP
Particulars: protein: recombinant; tags: N-terminal GST; dsDNA, one strand shown. In a few lines: as §1

A further test concerns the target T8, ETS2 (Homo sapiens, UniProt P15036 1-469).
T8 sequence: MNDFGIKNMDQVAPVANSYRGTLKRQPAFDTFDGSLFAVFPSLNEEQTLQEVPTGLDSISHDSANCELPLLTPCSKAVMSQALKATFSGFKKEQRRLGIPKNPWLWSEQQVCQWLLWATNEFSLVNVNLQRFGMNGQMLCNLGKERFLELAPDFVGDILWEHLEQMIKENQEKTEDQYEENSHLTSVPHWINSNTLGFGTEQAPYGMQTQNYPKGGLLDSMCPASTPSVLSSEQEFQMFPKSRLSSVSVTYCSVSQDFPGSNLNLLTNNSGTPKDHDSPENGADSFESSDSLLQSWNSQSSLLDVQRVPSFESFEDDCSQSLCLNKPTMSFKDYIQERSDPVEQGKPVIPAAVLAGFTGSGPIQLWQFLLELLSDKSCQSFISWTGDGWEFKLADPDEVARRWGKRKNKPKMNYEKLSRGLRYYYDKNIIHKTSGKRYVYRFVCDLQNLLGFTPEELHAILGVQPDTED
Particulars: protein: recombinant; tags: N-terminal GST; dsDNA, one strand shown. In a few lines: as §1

Another test deals with T9, SPDEF (Homo sapiens, UniProt O95238 1-335).
T9 sequence: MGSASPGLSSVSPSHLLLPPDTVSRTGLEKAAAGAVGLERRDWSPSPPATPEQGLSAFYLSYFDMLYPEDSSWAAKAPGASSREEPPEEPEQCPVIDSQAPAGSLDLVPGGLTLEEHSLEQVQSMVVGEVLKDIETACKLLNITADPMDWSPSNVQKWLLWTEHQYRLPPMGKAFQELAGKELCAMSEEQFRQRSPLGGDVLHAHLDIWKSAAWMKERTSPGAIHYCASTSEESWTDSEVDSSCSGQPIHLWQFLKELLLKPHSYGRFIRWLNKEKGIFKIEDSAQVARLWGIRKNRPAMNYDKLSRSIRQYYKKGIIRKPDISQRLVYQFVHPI
The following applies: protein: recombinant; tags: N-terminal GST; dsDNA, one strand shown. In short, it runs like this: as §1

Another test deals with T10, ETV7 (Homo sapiens, UniProt Q9Y603 1-341).
T10 sequence: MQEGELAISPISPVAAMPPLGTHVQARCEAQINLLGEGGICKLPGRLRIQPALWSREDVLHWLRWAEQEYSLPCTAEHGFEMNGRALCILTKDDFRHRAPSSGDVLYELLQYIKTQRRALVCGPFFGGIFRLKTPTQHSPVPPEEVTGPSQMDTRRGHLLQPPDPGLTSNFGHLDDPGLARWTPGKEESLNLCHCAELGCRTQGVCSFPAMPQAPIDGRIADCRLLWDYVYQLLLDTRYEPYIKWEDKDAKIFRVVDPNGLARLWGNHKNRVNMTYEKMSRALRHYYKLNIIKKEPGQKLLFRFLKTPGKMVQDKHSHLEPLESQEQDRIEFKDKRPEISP
The following applies: protein: recombinant; tags: N-terminal GST; dsDNA, one strand shown. In short, it runs like this: as §1

Another test addresses T11, ELF5 (Homo sapiens, UniProt Q9UKW6-2 1-255).
T11 sequence: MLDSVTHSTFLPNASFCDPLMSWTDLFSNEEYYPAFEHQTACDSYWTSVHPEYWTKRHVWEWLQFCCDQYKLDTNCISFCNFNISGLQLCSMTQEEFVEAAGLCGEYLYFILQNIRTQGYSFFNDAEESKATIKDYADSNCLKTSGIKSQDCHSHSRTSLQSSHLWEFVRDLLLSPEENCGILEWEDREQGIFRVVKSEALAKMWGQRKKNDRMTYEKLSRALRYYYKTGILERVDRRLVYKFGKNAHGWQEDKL
Particulars: protein: recombinant; tags: N-terminal GST; dsDNA, one strand shown. In short, it runs like this: as §1

The next test deals with T12, ETV3 (Homo sapiens, UniProt P41162-2 1-143).
T12 sequence: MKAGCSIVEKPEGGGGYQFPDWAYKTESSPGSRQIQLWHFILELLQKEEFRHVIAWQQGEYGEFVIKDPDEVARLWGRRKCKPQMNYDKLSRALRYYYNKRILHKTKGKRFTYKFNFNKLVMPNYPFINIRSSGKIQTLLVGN
Particulars: protein: recombinant; tags: N-terminal GST; dsDNA, one strand shown. In short, it runs like this: as §1

Another test deals with ETV6 (Homo sapiens, UniProt P41212 1-452). Particulars: protein: recombinant; tags: N-terminal GST; dsDNA, one strand shown. In a few lines: as §1
Sequence of ETV6 (P41212 whole entry): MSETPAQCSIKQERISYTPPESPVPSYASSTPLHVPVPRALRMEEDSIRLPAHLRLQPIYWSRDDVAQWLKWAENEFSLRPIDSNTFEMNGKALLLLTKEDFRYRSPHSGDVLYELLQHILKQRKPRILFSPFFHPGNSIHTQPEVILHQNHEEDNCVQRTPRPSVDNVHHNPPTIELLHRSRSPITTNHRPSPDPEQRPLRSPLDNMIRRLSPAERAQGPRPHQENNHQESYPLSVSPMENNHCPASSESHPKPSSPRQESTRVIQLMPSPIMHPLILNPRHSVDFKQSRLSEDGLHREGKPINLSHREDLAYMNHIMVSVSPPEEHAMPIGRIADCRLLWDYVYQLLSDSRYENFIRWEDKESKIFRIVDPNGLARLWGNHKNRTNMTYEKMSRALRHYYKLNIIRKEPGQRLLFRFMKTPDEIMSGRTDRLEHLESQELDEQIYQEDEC

Sequence of ETV1 (P50549 whole entry): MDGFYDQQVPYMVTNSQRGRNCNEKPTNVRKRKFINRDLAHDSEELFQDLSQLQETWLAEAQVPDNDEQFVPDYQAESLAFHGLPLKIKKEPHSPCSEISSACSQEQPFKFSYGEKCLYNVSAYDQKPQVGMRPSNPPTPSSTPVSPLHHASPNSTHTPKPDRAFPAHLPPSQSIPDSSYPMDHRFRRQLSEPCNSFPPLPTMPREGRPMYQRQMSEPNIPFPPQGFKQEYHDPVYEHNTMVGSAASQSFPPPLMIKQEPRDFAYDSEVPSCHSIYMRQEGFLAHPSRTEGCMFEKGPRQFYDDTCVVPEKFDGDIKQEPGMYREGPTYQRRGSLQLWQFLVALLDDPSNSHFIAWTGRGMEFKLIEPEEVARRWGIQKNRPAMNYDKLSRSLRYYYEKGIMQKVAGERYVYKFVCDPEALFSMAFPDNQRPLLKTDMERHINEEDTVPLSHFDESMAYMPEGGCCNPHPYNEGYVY
Sequence of ETV5 (P41161 whole entry): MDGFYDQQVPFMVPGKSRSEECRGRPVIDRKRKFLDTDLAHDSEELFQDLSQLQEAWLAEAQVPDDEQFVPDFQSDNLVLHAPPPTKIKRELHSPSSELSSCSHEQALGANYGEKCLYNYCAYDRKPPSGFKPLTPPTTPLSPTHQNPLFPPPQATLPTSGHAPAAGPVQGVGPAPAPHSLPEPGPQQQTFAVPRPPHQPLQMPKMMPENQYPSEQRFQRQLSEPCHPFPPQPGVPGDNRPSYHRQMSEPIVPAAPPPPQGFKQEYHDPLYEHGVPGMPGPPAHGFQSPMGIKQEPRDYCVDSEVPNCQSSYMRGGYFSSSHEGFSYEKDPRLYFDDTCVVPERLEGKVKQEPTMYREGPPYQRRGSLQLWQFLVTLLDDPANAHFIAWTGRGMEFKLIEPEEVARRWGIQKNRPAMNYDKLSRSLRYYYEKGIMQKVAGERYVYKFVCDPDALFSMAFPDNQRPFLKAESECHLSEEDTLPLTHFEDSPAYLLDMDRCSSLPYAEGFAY
Sequence of HSF1 (Q00613 whole entry): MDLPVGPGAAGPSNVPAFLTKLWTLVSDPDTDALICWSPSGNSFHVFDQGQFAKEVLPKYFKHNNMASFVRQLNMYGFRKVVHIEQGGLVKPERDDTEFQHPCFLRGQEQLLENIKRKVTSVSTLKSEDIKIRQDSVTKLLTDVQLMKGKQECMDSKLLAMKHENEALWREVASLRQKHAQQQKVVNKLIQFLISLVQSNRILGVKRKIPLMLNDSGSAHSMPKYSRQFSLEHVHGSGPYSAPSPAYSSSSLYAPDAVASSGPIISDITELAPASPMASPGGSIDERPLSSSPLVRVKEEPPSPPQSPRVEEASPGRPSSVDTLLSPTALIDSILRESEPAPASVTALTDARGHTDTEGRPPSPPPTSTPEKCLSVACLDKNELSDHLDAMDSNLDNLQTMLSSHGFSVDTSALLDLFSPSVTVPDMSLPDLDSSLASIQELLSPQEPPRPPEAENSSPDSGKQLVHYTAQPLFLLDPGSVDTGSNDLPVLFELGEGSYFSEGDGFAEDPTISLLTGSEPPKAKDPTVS
Sequence of CRX (O43186 whole entry): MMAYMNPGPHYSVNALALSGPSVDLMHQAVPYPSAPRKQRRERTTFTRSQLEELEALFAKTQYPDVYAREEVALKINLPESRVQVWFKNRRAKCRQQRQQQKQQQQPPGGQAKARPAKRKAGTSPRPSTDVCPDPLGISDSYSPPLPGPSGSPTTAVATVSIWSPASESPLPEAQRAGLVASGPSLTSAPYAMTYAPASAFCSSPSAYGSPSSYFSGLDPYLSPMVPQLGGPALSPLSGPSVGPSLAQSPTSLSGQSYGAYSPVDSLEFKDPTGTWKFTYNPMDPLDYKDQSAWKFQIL
Sequence of ELF4 (Q99607 whole entry): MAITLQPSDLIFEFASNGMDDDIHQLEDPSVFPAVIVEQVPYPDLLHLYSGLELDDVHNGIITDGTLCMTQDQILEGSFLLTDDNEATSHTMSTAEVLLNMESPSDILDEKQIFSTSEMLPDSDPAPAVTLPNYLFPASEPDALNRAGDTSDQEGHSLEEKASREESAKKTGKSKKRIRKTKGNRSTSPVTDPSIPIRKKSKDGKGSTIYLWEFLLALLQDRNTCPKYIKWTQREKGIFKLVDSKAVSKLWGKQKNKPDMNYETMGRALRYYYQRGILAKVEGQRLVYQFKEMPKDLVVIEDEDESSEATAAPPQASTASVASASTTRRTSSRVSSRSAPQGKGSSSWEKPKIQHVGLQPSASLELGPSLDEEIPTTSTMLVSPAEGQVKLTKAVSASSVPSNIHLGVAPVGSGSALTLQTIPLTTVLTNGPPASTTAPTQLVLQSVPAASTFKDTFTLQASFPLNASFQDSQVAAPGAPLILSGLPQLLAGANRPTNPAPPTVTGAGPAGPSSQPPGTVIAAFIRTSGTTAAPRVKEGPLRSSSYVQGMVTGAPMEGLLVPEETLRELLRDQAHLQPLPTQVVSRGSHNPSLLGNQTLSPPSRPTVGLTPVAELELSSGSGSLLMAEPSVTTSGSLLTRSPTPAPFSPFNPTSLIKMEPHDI

Regarding TAAAAC, the binding signal is 1.22 fold enrichment (6-mer frequency, TF over GST control) in the test with FEV; 1.18 fold enrichment (6-mer frequency, TF over GST control) with ETV5; 1.32 fold enrichment (6-mer frequency, TF over GST control) with HSF1; 1.29 fold enrichment (6-mer frequency, TF over GST control) with SPIC; 1.16 fold enrichment (6-mer frequency, TF over GST control) with ELF4; 1.15 fold enrichment (6-mer frequency, TF over GST control) in the test with ELK4. The binding signal is 1.17 fold enrichment (6-mer frequency, TF over GST control) with ETV2; 1.14 fold enrichment (6-mer frequency, TF over GST control) with ELF3; 1.66 fold enrichment (6-mer frequency, TF over GST control) in the test with CRX; 1.18 fold enrichment (6-mer frequency, TF over GST control) in the test with ETV1; 1.22 fold enrichment (6-mer frequency, TF over GST control) in the test with ERF; 1.2 fold enrichment (6-mer frequency, TF over GST control) with ETV3L. The binding signal is 1.15 fold enrichment (6-mer frequency, TF over GST control) in the test with ETS2; 1.18 fold enrichment (6-mer frequency, TF over GST control) in the test with SPDEF; 1.27 fold enrichment (6-mer frequency, TF over GST control) in the test with ETV7; 1.12 fold enrichment (6-mer frequency, TF over GST control) with ELF5; 1.24 fold enrichment (6-mer frequency, TF over GST control) with ETV3; 1.16 fold enrichment (6-mer frequency, TF over GST control) with ETV6.
